High-throughput results: PubChem BioAssay, several laboratories
CYP2C9 activ: activators of human CYP2C9; P11712; recombinant CYP2C9, luciferin-H conversion, luminescence; hits give high values; factor 1 = untreated enzyme, 0 = blocked; activation factor at 5 µM; 96,000 compounds, 1.4% hits;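 active means activation factor of 2 or more for CYP2C9 at a 5 µM dose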
Cav3 T inh: human Cav3.2 channel inhibition, primary screen | AID 449739 | 100,000 compounds, 4% hits | O95180 | Cav3.2-expressing cells, Fluo-4 calcium fluorescence FDSS; hits give low values | B-score at 10 µM;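 active means single-dose well whose peak fluorescence ratio is a statistical outlier from its plate by either plate-standardised score or position-corrected B-score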
Target sequence (O95180 whole entry, looked up): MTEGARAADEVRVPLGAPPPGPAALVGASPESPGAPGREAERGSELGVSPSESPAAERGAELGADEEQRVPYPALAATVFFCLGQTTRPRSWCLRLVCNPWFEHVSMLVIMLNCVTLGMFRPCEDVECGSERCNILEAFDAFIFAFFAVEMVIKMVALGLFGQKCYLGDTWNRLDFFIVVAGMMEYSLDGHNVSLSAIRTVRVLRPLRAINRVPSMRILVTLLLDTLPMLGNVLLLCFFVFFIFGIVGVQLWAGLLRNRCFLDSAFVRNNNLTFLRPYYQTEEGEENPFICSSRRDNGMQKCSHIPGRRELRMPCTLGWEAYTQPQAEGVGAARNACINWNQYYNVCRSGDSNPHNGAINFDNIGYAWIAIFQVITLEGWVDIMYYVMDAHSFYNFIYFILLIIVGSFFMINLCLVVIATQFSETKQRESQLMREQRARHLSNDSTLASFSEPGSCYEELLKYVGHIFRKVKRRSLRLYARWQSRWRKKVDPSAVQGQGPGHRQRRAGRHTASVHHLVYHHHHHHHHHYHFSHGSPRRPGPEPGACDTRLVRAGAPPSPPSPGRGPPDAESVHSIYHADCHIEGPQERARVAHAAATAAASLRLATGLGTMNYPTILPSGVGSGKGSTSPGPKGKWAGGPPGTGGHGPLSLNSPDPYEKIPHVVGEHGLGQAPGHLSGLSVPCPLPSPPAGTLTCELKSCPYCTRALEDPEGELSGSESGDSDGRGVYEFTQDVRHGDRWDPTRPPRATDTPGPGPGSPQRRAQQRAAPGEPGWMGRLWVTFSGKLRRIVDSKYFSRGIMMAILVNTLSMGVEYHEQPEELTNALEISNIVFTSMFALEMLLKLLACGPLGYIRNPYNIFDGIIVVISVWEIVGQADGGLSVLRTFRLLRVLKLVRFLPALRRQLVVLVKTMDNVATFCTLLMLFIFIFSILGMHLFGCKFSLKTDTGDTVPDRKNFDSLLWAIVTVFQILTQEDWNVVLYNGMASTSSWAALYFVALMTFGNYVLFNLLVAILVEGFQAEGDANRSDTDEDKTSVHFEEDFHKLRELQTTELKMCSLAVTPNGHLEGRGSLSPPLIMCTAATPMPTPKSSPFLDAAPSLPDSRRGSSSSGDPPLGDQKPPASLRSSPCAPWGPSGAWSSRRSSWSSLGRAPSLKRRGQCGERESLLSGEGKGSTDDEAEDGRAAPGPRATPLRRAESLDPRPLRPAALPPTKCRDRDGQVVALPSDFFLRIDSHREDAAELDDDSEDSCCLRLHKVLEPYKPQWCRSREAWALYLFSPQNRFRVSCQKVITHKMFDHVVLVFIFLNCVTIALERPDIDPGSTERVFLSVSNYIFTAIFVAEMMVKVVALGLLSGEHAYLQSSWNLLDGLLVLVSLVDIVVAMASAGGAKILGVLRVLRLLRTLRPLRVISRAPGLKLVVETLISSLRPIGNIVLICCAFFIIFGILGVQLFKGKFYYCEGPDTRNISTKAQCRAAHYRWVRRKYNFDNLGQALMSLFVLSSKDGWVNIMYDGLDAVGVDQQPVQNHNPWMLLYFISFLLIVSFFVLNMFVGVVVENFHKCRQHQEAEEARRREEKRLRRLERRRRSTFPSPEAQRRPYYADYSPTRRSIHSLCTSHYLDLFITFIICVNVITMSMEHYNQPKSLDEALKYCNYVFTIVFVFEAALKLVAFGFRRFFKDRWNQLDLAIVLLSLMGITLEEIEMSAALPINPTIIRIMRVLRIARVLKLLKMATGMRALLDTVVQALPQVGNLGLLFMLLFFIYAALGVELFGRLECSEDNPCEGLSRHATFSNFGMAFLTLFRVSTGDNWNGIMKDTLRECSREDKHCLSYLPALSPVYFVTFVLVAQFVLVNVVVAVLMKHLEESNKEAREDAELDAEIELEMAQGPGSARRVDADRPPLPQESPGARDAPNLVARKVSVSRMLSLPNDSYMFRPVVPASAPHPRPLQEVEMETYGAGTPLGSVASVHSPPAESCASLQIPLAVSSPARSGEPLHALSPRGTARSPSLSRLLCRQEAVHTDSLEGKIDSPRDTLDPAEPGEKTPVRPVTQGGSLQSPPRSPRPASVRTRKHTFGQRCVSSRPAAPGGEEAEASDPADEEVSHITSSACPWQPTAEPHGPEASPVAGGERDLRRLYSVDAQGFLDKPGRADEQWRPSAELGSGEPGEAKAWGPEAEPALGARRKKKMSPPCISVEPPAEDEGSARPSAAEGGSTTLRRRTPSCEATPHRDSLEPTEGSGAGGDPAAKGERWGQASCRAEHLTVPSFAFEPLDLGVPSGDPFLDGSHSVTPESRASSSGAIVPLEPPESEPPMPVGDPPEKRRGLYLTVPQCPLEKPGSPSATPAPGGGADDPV
CYP2C19 inh: inhibitors of human CYP2C19; CYP2C19 Supersomes, luciferin-H EGE luminescence, 30 min; P33261; 96,000 compounds, 21% hits; inhibition, % at 5 µM;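 active means CYP2C19 inhibition above a set limit at 5 µM in the primary screen, cut at about 50% in these data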
CYP2C19 act: increases human CYP2C19 enzyme activity; AID 1025; recombinant CYP2C19, luciferin-H EGE luminescence; hits give high values; 0 = fully inhibited enzyme, 1 = untreated enzyme; 96,000 tested, under 10 active; P33261; activation factor at 5 µM;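 active means activation factor of at least 2 at 5 µM in the primary screen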
CYP2C9 inhib: inhibitors of human CYP2C9 | P11712 | CYP2C9 Supersomes, luciferin-H conversion, luminescence | inhibition, % at 5 µM | 96,000 compounds, 20% hits;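 active means blocking of liver enzyme CYP2C9 beyond about 50% at 5 µM, limit read from the data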
Numbers stand for hits; – = inactive; · = no result shown. Most compounds without a hit are left out; they make up all but 27% or so of the library.

SMILES	CYP2C9 activ	Cav3 T inh	CYP2C19 inh	CYP2C19 act	CYP2C9 inhib
O=C(NCn1ccc(=O)[nH]c1=S)c1ccccc1	–	·	–	–	–
COc1ccc(Nc2nc(-c3sc(N)nc3C)cs2)cc1	–	–	77.8	–	80.1
O=Cc1c(Sc2ccccc2)nc2ccccn2c1=O	–	–	72.1	–	–
NC(=O)c1ccsc1NC(=O)COC(=O)Cc1cccc2ccccc12	–	–	97	–	–
CCOC(=O)Cn1c(=O)oc2cc(S(=O)(=O)N(CCN(C)C)Cc3ccccc3)ccc21	–	–	–	–	–
CC1CCCC(NC(=O)CSc2nnnn2C)C1C (configuration not stated)	–	-4.7	–	–	–
Cn1c(C(=O)N2CCCC(C(=O)NCc3cccs3)C2)cc2sccc21 (configuration not stated)	–	–	–	–	–
CC12CC3CC(C)(C1)CC(C(=O)NC1=NCCS1)(C3)C2	–	–	58	–	–
Cn1c(CN2CCCC2)nc2cc(NS(=O)(=O)c3ccc(Cl)cc3)ccc21	–	–	–	–	–
CCOC(=O)CCCOC(=O)c1ccc(S(=O)(=O)N(C)C)cc1	·	–	·	·	·
CC1Cc2ccccc2N1C(=O)CCS(=O)(=O)c1cccc2nonc12 (configuration not stated)	–	–	–	–	–
Cc1ccc(N(CC(=O)NC2CC3CCC2C3)S(C)(=O)=O)cc1C (configuration not stated)	–	–	73.2	–	–
CCOC(=O)CC1C(=O)NCCN1Cc1cccc(C(F)(F)F)c1 (configuration not stated)	–	–	55	–	–
COc1ccc(NS(=O)(=O)c2ccc(SC)cc2)c(OC)c1	–	–	87	–	–
O=C(CC1=NC2(CCCC2)Cc2ccccc21)N1CCOCC1	–	–	–	–	–
CCCCC(=O)N1C/C=C\C(c2ccc(OC)cc2)N(Cc2ccc(F)cc2)C(=O)C1 (configuration not stated)	·	–	·	·	·
COc1ccc(CNC(=O)C(=O)NCC2OCCN2S(=O)(=O)c2cccs2)cc1 (configuration not stated)	·	-4.87	·	·	·
CC(C)CCN1CC(C(=O)N2CCN(c3ccc(F)cc3)CC2)CC1=O (configuration not stated)	–	–	–	–	–
O=C(OCCCN1CCCC1)C1(c2ccccc2)CCCC1	–	–	–	–	–
O=C(C1CCCN(S(=O)(=O)c2cccc3cccnc23)C1)N1CCN(c2ccccc2F)CC1 (configuration not stated)	–	–	87.8	–	–
COc1ccc(C)cc1S(=O)(=O)N1CCN(c2cccc(C(F)(F)F)c2)CC1	–	–	98	–	–
COc1ccc(Cl)cc1S(=O)(=O)N1CCN=C1C	–	–	90	–	–
COc1ccc(-c2cc(-c3ccc(OC)c(OC)c3)n[nH]2)c(O)c1	–	–	–	–	–
COc1cc(Br)c(CC(=O)O)cc1OC	–	–	–	–	–
O=C(CSc1nnnn1C1CCCC1)N1CCCc2ccccc21	–	–	91	–	–
SMILES	CYP2C9 activ	Cav3 T inh	CYP2C19 inh	CYP2C19 act	CYP2C9 inhib
Cc1c([N+](=O)[O-])cc(C(=O)Oc2ccc(Br)cc2C(=S)N2CCCCC2)cc1[N+](=O)[O-]	–	–	54.0	–	–
CC(C)(C)c1ccc(S(=O)(=O)CC(O)CSc2nc3c(cc2C#N)CCCC3)cc1 (configuration not stated)	–	–	–	–	77.6
O=C1C2C(c3ccccc3)C=CC(c3ccccc3)C2C(=O)N1CCCO (configuration not stated)	–	–	82	–	82
COC(=O)C1=C(C)N(c2cccc(Cl)c2)C(=O)C1	–	–	64.5	–	–
COC(=O)c1c(-c2cccs2)csc1NC(=O)CN1CCOCC1	–	–	94	–	96
N=c1c(S(=O)(=O)c2ccc(Cl)cc2)cc2c(=O)n3ccccc3nc2n1CCN1CCOCC1	–	·	–	–	59
Cc1nn(Cc2ccccc2Cl)c(C)c1NC(=O)c1cc(-c2ccc(F)cc2)on1	–	–	–	–	–
C/C=C(\CS(=O)(=O)c1ccccc1)S(=O)(=O)c1ccccc1	–	–	87.2	–	–
CSc1cccc(NC(=O)CN(C2CCCCC2)S(C)(=O)=O)c1	–	-5.13	59.2	–	70.9
Cc1cc(C)c(S(=O)(=O)N2CCCCC2)c(C)c1N(C)S(=O)(=O)c1ccccc1	–	-4.3	–	–	59
CCOC(=O)C1=C(O)CSC1=Nc1ccc(Cl)cc1	–	–	–	–	–
CCCCNC(=O)CSc1nnc(-c2ccc(S(=O)(=O)N3CCCC3)cc2)n1C	·	–	·	·	·
COc1cc2c(cc1O)[C@@H]1Cc3cc(OC)c(OC)cc3C(C2)N1C	·	–	·	·	·
CC(C(=O)Nc1ccccc1)c1ccc(-c2ccccc2)c(F)c1 (configuration not stated)	–	–	–	–	–
COCCSc1nnc(NC(=O)C(C)(C)C)s1	–	–	–	–	–
CCc1c(C(=O)Nc2ncn(Cc3cccc(C)c3)n2)csc1C	·	–	·	·	·
COc1ccc(C)cc1NC(=O)C(CCS(C)(=O)=O)NC(C)=O (configuration not stated)	–	–	–	–	–
O=C(c1ccccc1)N1CC(COc2ccccc2)OC(c2ccco2)O1 (configuration not stated)	–	-4.03	88.3	–	–
O=C(NCc1cccs1)C1CCCN1S(=O)(=O)c1ccccc1F (configuration not stated)	–	–	52.7	–	–
CCCNc1nc(NCC)nc(OC)n1	–	–	–	–	–
CCCn1ncc(OC)c(Cl)c1=O	–	–	–	–	–
Cn1nccc1C(=O)NC(=S)Nc1sc2c(c1C#N)CCCCC2	–	–	–	–	–
COc1ccc(C(=O)Nc2cccc3c2C(=O)NC3=O)cc1S(=O)(=O)N1CCOCC1	–	·	–	–	–
Cn1c(=O)n(CC(=O)N2CCOCC2)c2ccccc21	·	–	·	·	·
O=C(NCc1cccnc1)C1CC(=O)N(C2CCCCC2)C1 (configuration not stated)	–	–	–	–	–
SMILES	CYP2C9 activ	Cav3 T inh	CYP2C19 inh	CYP2C19 act	CYP2C9 inhib
Cc1ccc(CNC(=O)C(=O)NCC2OCCN2S(=O)(=O)c2ccc3c(c2)OCCO3)cc1 (configuration not stated)	·	-4.5	·	·	·
COc1ccc(NC(=O)c2ccco2)cc1NC(=O)c1ccc(Br)o1	–	–	–	–	–
O=C1CC(c2ccc3c(c2)OCO3)CN1 (configuration not stated)	–	–	–	–	–
O=C(NC1CCCCC1)C1CCN(S(=O)(=O)c2cccs2)CC1	–	–	–	–	–
CCOC(=O)C1=C(C)N(C)C(C)=C(C(=O)OCC)C1c1ccc(C(=O)OC)cc1	–	-7	99	–	99
CC/C(=N\O)c1ccc(O)c(OC)c1	–	–	–	–	–
O=C(Nc1nccs1)C1CCN(S(=O)(=O)c2c(Cl)cccc2Cl)CC1	–	–	91.5	–	–
O=C(COc1ccccc1)NCc1ccccc1	–	–	74	–	–
Cc1nc2ncnn2c(C)c1CCC(=O)NCCCN1CCN(c2cccc(Cl)c2)CC1	–	·	–	–	–
COc1ccccc1-c1cc(C(=O)NC(C)c2ccccc2)no1 (configuration not stated)	2.8	–	–	–	–
CCn1c(=N)n(CCO)c2ccccc21	–	–	–	–	–
